Results on twelve compounds are retold here after PubChem BioAssay (NCI).

Molecules are shown by their SMILES. The panel holds about 83,000 compounds, 20% with a hit somewhere; the sample as a whole holds those more often.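 Treatment: one concentration, 48 hours, 96-well format. Scoring: percent growth, with anything below 10 considered active.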 The source made the active and inactive calls.

The assay relates to HL-60(TB) leukemia. The experiment in a line: NCI-60 one-dose screen, 48 h (100 = growth as untreated, 0 = no growth, -100 = all killed). Particulars: 10 µM unless noted.
As for `Cn1cc(-c2csc(-c3cn(CCO)c4ccc(F)cc34)n2)c2cccnc21`, the growth is 50.2% (inactive).
Turning to `CC(=O)Nc1ccc(S(=O)(=O)c2ccnc3cc(Cl)ccc23)cc1`, the growth is 87% (inactive).
The figure for `Cn1cc(-c2csc(-c3ccccc3)n2)c2cccnc21` is 3.19% [100 µM] (active).
The result for `CC[C@]1(O)C[C@@H]2CN(CCc3c([nH]c4ccccc34)[C@@](C(=O)OC)(c3cc4c(cc3OC)N(C)[C@H]3[C@@](O)(C(N)=O)[C@H](O)[C@]5(CC)[C@@H]6C[C@@H]6CN6CC[C@]43[C@@H]65)C2)C1` reads -3.28% (active); that for `CCn1cc(-c2ccnc(NCCNS(=O)(=O)c3cccc4ccccc34)c2)c(-c2cccc(O)c2)n1`, 103% (inactive); that for `CC(=O)OCCc1ccccc1`, 92% (inactive).
For the compound `CCCCc1ccc(NC(=O)C(F)(F)F)cc1`, the growth is 71.2% (inactive).
With `CN1C(=O)C(C(=O)/C=C/c2ccccc2C(=O)O)C(=O)N(C)C1=O`, the growth was 97.4% (inactive).
The result for `N#Cc1c(NC(=O)c2ccc(Br)cc2)sc2c1CCCC2` reads 14.1% (inactive); that for `O=C(COc1cccc(/C=C2\Oc3ccc4ccccc4c3C2=O)c1)c1ccc(Cl)cc1`, 107% (inactive).
The result for `CCOC(=O)CSCCC#N` reads 118% (inactive); that for `CCC(C)C1NC(=O)C(NC(=O)c2c3nc4c(C(=O)NC5C(=O)NC(C(C)CC)C(=O)N6CCCC6C(=O)N(C)CC(=O)N(C)C(C(C)C)C(=O)OC5C)ccc(C)c4oc-3c(C)c(=O)c2N)C(C)OC(=O)C(C(C)C)N(C)C(=O)CN(C)C(=O)C2CCCN2C1=O` (configuration not stated), -13.9% (active).
